From PubChem BioAssay (Tox21) come the findings set out here.

Unmarked numbers belong to inactive results. Results filed as inconclusive are left out. Active and inactive are the calls of the source. Unless noted, calls come from the whole dose curve; as a rule, active = well fitted curve in the direction sought with a large enough effect in the repeat runs; inconclusive = weak or mixed curves; inactive = no such curve, though single readings can be large; an effect the other way counts as inactive or inconclusive.

Test [1] in a line: qHTS assay to identify small molecule agonists of the estrogen receptor alpha (ER-alpha) signaling pathway in the presence of an antagonist - cell viability counter screen (AID 1259386). Note: series mostly up to about 92 µM; nearly all actives have a fitted effect of over 30% in size. In short, it runs like this: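 Read-out: CellTiter-Fluor fluorescence after 1hr reagent incubation, measured in the same wells as the luciferase readout. VM7Luc4E2 cells were exposed to 15 compound concentrations with 10.0nM ICI-182,780 for 22hr at 37C.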

Test [2] deals with Progesterone receptor (Homo sapiens) (UniProt P06401). In words: qHTS assay to identify small molecule agonists of the progesterone receptor (PR) signaling pathway (AID 1346784; calls by dose curve; note: nearly all actives have a fitted effect of over 30% in size). In short, it runs like this: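 Reporter assay, GripTite PR-UAS-bla HEK 293T cells: 16 hr exposure to DMSO-dissolved compounds at 37C, 5% CO2, in steroid-depleted (2% charcoal-stripped FBS) medium; beta-lactamase measured by FRET fluorescence.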
In general terms: qHTS replaces the single test concentration by a dilution series.

For test [3] the target is unchanged. In words: qHTS assay to identify small molecule antagonists of the progesterone receptor (PR) signaling pathway (AID 1346795; active = well fitted inhibition curve with a large enough effect in the signal ratio in the repeat runs, not every such curve was filed as active; the % refers to the signal ratio). The essentials: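 Stimulus R5020 at 1 nM final; cells HEK293T PR-UAS-bla; medium with 2% charcoal-stripped FBS; compound exposure 16 hr at 37C, 5% CO2; detection by FRET beta-lactamase substrate, 2 hr, room temperature.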
Test [4] in a line: qHTS assay to identify small molecule antagonists of the progesterone receptor (PR) signaling pathway - cell viability counter screen (AID 1346798). Note: series mostly up to about 92 µM; nearly all actives have a fitted effect of over 50% in size. The essentials:
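In the same plates used for the beta-lactamase readout, cell viability of compound- and R5020-treated PR-UAS-bla HEK293T cells (16 hr, 37C) was assessed by CellTiter-Glo luminescence.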

The nature of test [5]: qHTS assay to identify small molecule agonists of the progesterone receptor (PR) signaling pathway - cell viability counter screen (AID 1346799; calls by dose curve; note: nearly all actives have a fitted effect of over 45% in size). The essentials:
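Multiplexed viability read: CellTiter-Glo luminescence, 30 min RT, following LiveBLAzer FRET measurement on PR-UAS-bla HEK293T cells exposed to compounds 16 hr.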

Test [6] in a line: qHTS assay to identify small molecule antagonists of the TGF-beta/Smad signaling pathway - cell viability counter screen (AID 1346824). Note: nearly all actives have a fitted effect of over 50% in size. In short, it runs like this: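 Cytotoxicity counter-screen run in the same wells as the beta-lactamase Smad reporter read: CellTiter-Glo luminescence after 30 min at room temperature. HEK 293T SBE-bla cells had 5 hr compound exposure at 37 C with TGF-beta1 (0.25 ng/mL stock).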

A short description of test [7]: qHTS assay to identify small molecule agonists of the TGF-beta/Smad signaling pathway - cell viability counter screen (AID 1346829). Note: top concentration of the series differs between compounds; nearly all actives have a fitted effect of over 45% in size. The essentials: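 CellTiter-Glo luminescence readout; SBE-bla HEK 293T cells, overnight plating, compound 5 hr at 37 C/5% CO2, then bla substrate 2 hr RT, then CellTiter-Glo 30 min RT.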
Test [8] is described as follows: qHTS assay to identify small molecule agonists of the TGF-beta/Smad signaling pathway (AID 1346859; active = well fitted activation curve with a large enough effect in the signal ratio in the repeat runs, not every such curve was filed as active; the % refers to the signal ratio; note: series mostly up to about 77 µM). In short, it runs like this:
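Screening used HEK 293T SBE-bla cells at 4,000/well. Test agents: 5 hr, 37 C. Detection: FRET substrate, 2 hr RT, then excitation 405 nm with emissions at 460 and 530 nm.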

Test [9] deals with Thyrotropin-releasing hormone receptor (Homo sapiens) (UniProt P34981). In words: qHTS assay to identify small molecule antagonists of the thyrotropin-releasing hormone receptor (TRHR) signaling pathway (AID 1346877; active = well fitted inhibition curve with a large enough effect in the repeat runs, not every such curve was filed as active; note: series mostly up to about 51 µM). In short, it runs like this:
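HEK293/TRHR cells, 18 h, 37 °C; Ca2+ dye 2 h; cpd 5 min RT; TRH 1 nM final; fluorescence read 3 min, 1 s intervals; 15 concs, triplicate.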

Test [10] has the same target. In words: qHTS assay to identify small molecule agonists of the thyrotropin-releasing hormone receptor (TRHR) signaling pathway (AID 1346891; calls by dose curve; note: series mostly up to about 58 µM). The essentials: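 Readout was intracellular calcium fluorescence in TRHR-Hek293 cells. Cells were incubated 18 h, dye-loaded 2 h at 37 °C, and treated with compound in agonist mode.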
A short description of test [11]: Human pregnane X receptor (PXR) small molecule agonists, qHTS cell viability counter screen (AID 1346977). Note: nearly all actives have a fitted effect of over 50% in size. Note: potency is the fitted concentration of half-maximal effect. The essentials: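 In each well, the PXR reporter HepG2 line was checked for viability: CellTiter-Fluor reagent added 23hr post-dosing, fluorescence read after 1hr incubation at 37C.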
The nature of test [12]: Caspase-3/7 induction in HepG2 cells by small molecules, qHTS assay (AID 1346978). Note: nearly all actives have a fitted effect of over 15% in size. The essentials: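 Caspase-3/7 induction was measured by Caspase-Glo 3/7 luminescence (30 min, room temperature) after a 17 hr compound exposure of wild-type HepG2 cells seeded at 2,000 per well and pre-incubated 5 hr.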
A short description of test [13]: Caspase-3/7 induction in CHO-K1 cells by small molecules, qHTS cell viability counter screen (AID 1346979). Note: nearly all actives have a fitted effect of over 35% in size. Note: potency is the fitted concentration of half-maximal effect. In short, it runs like this:
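Following a 5hr settling period, CHO-K1 cells at 1,500 per well received DMSO-dissolved compounds. Cell viability was quantified 16hr later by CellTiter-Fluor fluorescence, measured after 1hr with reagent at 37C.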

Test [14] in a line: Caspase-3/7 induction in CHO-K1 cells by small molecules, qHTS assay (AID 1346980). Note: nearly all actives have a fitted effect of over 15% in size. In short, it runs like this: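 Luminescent Caspase-Glo 3/7 read (30min, room temperature) quantified apoptosis induction. Cells were wild-type CHO-K1, treated with compound for 17hr at 37 C and 5% CO2.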
Test [15] is described as follows: Caspase-3/7 induction in HepG2 cells by small molecules, qHTS cell viability counter screen (AID 1346981). Note: nearly all actives have a fitted effect of over 30% in size. Note: potency is the fitted concentration of half-maximal effect. The essentials: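 Fluorescence read-out of live-cell protease activity (CellTiter-Fluor) after 1 hr with reagent. This was measured in the same wells as the caspase-3/7 luminescence, on HepG2 cells exposed to DMSO-dissolved compounds for 16 hr at 37 C.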
Test [16] has as its target Nuclear receptor subfamily 1 group I member 2 (Homo sapiens) (UniProt O75469). In words: Human pregnane X receptor (PXR) small molecule agonists, qHTS assay (AID 1346982). Note: nearly all actives have a fitted effect of over 35% in size. Note: potency is the fitted concentration of half-maximal effect. In short, it runs like this:
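HepG2 PXR-Luc reporter line, 5% charcoal-stripped FBS; 5 hr pre-incubation, compound (DMSO) 24 hr at 37 C/5% CO2; ONE-Glo 30 min RT; luminescence read-out.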

Test [17] concerns the target Acetylcholinesterase (Homo sapiens) (UniProt P22303). In words: Acetylcholinesterase (AChE) small molecule antagonists: colormetric cell-based qHTS assay (AID 1347395; calls by dose curve; note: nearly all actives have a fitted effect of over 30% in size). In short, it runs like this:
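After overnight attachment at 37 C, SH-SY5Y cells get 30 min compound exposure; detection cocktail (acetylthiocholine, DTNB) then incubates 90 min at 37 C, and absorbance reflects AChE-generated thiocholine.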

Test [18] deals with Nuclear receptor subfamily 1 group I member 2 (Rattus norvegicus) (UniProt Q9R1A7). In words: Rat pregnane X receptor (rPXR) activation by small molecules, qHTS assay (AID 1346983). Note: nearly all actives have a fitted effect of over 20% in size. The following applies: rPXR luciferase reporter cells, One-Glo luminescence, 24 h; active compounds read high. In short, it runs like this: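 Luminescent readout (One-Glo luciferase, 30 min room temperature) followed 24 hr compound treatment at 37 C of rPXR cells plated 2,000 per well and preincubated 5hr; qHTS format with compounds delivered in DMSO.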

The target of test [19] is Nuclear receptor subfamily 1 group I member 2 (Homo sapiens) (UniProt O75469). In words: CYP3A4 induction through human pregnane X receptor (PXR) by small molecules, qHTS assay (AID 1346984). Note: nearly all actives have a fitted effect of over 40% in size. The essentials:
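HepG2-derived DPX-2 line carrying PXR plus a CYP3A4-promoter luciferase reporter; cells plated 5 hr, compound-exposed 24 hr at 37C. CYP3A4 activity probed with 3uM (final) Luciferin-IPA for 3hr, then luciferase read after One-Glo.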

The target is the same in test [20]. In words: Human pregnane X receptor (PXR) activation by small molecules, qHTS assay (AID 1346985). Note: nearly all actives have a fitted effect of over 40% in size. In short, it runs like this: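 DPX-2 cells (HepG2 co-transfected with a PXR response element and a CYP3A4-promoter luciferase construct) were seeded at 2,000 per well, rested 5 hr at 37C, then exposed to DMSO-dissolved compounds for 24 hr. Activation was read as luciferase luminescence.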
% is set by controls: 0 for no effect and ±100 for the full control effect.

Thyrotropin-releasing hormone receptor (Homo sapiens), sequence (P34981 whole entry, looked up): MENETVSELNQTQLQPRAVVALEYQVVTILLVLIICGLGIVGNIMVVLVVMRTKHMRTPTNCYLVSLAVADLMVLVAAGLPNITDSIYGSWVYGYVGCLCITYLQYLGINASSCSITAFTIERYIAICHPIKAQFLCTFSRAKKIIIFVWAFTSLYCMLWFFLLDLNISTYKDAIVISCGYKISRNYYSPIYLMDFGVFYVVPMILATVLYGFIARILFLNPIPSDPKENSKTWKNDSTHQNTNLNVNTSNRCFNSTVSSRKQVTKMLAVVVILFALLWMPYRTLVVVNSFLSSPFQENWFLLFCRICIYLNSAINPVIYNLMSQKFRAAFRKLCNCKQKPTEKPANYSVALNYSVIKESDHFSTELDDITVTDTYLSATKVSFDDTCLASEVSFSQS
Acetylcholinesterase (Homo sapiens), sequence (P22303 whole entry, looked up): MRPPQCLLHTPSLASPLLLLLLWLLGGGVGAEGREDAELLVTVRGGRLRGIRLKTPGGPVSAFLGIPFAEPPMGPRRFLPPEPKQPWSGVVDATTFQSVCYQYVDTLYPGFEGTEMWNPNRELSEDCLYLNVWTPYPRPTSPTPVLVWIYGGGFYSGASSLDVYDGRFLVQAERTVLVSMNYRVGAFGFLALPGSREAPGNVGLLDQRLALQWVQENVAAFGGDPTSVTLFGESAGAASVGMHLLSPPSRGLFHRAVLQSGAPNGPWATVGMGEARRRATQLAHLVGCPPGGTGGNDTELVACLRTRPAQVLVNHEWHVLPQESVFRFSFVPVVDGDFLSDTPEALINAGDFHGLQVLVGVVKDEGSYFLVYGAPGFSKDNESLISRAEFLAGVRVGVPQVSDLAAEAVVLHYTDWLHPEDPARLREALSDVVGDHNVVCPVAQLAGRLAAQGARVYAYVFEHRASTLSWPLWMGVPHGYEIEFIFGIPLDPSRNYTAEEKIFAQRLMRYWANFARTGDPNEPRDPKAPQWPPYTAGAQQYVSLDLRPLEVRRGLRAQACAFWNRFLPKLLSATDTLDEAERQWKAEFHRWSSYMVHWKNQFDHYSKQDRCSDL
Nuclear receptor subfamily 1 group I member 2 (Homo sapiens), sequence (O75469 whole entry, looked up): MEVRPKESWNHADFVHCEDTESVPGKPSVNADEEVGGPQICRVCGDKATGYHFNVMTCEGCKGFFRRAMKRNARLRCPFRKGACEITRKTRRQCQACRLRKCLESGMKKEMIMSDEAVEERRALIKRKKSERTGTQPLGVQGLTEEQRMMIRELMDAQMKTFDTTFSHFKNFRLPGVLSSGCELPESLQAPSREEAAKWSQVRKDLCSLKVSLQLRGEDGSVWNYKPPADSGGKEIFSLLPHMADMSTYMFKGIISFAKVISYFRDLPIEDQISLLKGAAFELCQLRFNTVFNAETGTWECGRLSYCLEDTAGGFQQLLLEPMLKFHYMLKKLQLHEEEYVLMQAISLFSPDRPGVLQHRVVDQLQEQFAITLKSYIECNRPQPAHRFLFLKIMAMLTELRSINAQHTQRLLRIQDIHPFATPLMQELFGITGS
Progesterone receptor (Homo sapiens), sequence (P06401 whole entry, looked up): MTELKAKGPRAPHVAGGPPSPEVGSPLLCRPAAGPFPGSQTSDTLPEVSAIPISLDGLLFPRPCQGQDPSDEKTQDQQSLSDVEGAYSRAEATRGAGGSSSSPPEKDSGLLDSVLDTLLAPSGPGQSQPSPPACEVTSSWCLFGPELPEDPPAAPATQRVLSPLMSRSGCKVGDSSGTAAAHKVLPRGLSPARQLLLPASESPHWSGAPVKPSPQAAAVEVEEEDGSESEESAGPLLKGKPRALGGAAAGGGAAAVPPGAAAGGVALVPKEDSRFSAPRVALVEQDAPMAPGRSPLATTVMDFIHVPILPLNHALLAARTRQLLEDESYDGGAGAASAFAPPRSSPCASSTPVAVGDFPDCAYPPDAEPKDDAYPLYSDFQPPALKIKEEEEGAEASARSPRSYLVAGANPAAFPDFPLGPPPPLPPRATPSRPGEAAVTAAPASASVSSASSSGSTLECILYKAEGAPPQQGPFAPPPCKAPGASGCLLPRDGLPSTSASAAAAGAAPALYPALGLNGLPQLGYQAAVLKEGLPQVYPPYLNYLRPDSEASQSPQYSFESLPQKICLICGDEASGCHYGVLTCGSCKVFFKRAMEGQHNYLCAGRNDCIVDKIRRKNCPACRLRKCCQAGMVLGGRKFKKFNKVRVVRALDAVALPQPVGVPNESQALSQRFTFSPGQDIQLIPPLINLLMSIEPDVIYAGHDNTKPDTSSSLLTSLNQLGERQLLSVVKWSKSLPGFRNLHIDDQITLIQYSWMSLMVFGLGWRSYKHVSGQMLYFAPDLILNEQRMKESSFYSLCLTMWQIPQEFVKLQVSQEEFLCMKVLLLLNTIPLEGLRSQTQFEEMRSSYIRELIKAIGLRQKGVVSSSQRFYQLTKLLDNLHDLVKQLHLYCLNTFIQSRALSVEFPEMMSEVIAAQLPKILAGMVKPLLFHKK
Nuclear receptor subfamily 1 group I member 2 (Rattus norvegicus), sequence (Q9R1A7 whole entry, looked up): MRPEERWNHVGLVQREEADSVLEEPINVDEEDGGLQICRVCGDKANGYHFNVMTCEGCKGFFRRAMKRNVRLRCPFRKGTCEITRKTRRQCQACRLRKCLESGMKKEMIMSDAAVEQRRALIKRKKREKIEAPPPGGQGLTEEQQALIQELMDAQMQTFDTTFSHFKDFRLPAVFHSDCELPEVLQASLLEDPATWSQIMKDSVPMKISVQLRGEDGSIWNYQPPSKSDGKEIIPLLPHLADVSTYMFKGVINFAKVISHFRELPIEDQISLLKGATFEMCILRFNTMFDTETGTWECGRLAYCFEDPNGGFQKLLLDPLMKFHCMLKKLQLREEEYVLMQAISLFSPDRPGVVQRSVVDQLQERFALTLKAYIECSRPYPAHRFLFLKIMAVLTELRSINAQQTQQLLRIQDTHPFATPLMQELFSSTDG

Consider `C1CS1`, for which the Potency entry in test [1], in test [2], in test [3], in test [4], in test [5] and in test [6] was “inactive” throughout. The Potency entry in [7], in test [9], in [11], in test [12], in [13] and in test [14] was “inactive” each time. Moreover, the Potency result in test [15], in test [16] and in test [17] was “inactive” in each case. For the same molecule, the molecule was called inactive in [8] and in [10].

`CC[N+]1(CCOC(=O)C(O)(c2ccccc2)c2ccccc2)CCCCC1`: the Potency result in [1], in [2], in test [3], in test [4], in test [5] and in test [6] was “inactive” each time. Besides, the Potency result in test [7], in [11], in test [12], in [13], in test [14] and in test [15] was “inactive” each time. Moreover, the Potency entry in test [16], in test [20] and in test [17] was “inactive” throughout. Also, the result in [8] and in test [19] was inactive. For the same molecule, in test [18], the max activation is 0.456%.

On to `O=C(O)c1cc(Cl)ccc1Cl`, for which the Potency entry in test [1], in [2], in test [3], in test [4], in [5] and in [6] was “inactive” in each case. The Potency result in test [7], in test [11], in [12], in test [13], in test [14] and in test [15] was “inactive” throughout. Further, the Potency entry in test [16] and in [17] was “inactive” each time. Besides, in test [8], the result was inactive.

Consider `CN1CC[C@]23c4c5ccc(O)c4O[C@H]2[C@@H](O)C=C[C@H]3[C@H]1C5`, for which the Potency entry in test [1], in [2], in [3], in test [4], in test [5] and in [6] was “inactive” each time. Moreover, the Potency result in [7], in [9], in test [11], in test [12], in [13] and in test [14] was “inactive” throughout. Further, the Potency entry in test [15] and in [16] was “inactive” each time. For the same molecule, the call in test [10] was inactive.

Regarding `Clc1ccccc1`, the Potency entry in test [1], in test [2], in [3], in test [4], in test [5] and in [6] was “inactive” each time. Besides, the Potency result in [7], in [9], in [12], in test [14] and in [17] was “inactive” each time. For the same molecule, the result in [8] and in test [10] was inactive. The Potency in test [11] was 26.9 µM (active); in test [13], 9.55 µM (active); in test [15], 26.9 µM (active); in test [16], 24 µM (active).

As for `CC(CC(C(N)=O)(c1ccccc1)c1ccccc1)N(C)C` (stereo unspecified), the Potency result in [1], in test [2], in test [3], in test [4], in [5] and in test [6] was “inactive” each time. Moreover, the Potency result in test [7], in test [9], in test [11], in [12], in test [13] and in test [14] was “inactive” each time. Moreover, the Potency result in test [15], in test [16] and in test [17] was “inactive” each time. Besides, the result in [8] and in test [10] was inactive.

Regarding `CCc1cnc(C2=NC(C)(C(C)C)C(=O)N2)c(C(=O)O)c1` (stereo unspecified), the Potency entry in [1], in test [2], in [3], in [4], in test [5] and in test [6] was “inactive” in each case. The Potency entry in [7], in test [9], in test [11], in test [12], in test [13] and in test [14] was “inactive” each time. Further, the Potency entry in [15], in test [16] and in [17] was “inactive” throughout. Besides, the result in test [8] and in [10] was inactive.

For the molecule `CCC[N+](CCC)(CCC)CCC`, the Potency entry in test [1], in test [2], in [3], in test [4], in test [5] and in test [6] was “inactive” in each case. Moreover, the Potency result in test [7], in [9], in test [11], in test [12], in test [13] and in [14] was “inactive” throughout. Besides, the Potency entry in test [15] and in test [16] was “inactive” in each case. Besides, the molecule was classed as inactive in [10].
